# Most compounds without a hit are left out; they make up all but 1.1% or so of the library.
# SRC1 inh: human NCOA1 inhibition. inhibition, % at 3.6 µM. 360,000 compounds, 0.12% hits. AID 588354. Q15788. HEK293 GAL4-SRC1 luciferase reporter, luminescence;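 active = inhibition above the campaign mean plus 3 SD, with each screening campaign given its own cutoff, cut at about 60% in these data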
# GalR3 antag: human GalR3 antagonism; 360,000 compounds, 0.44% hits; inhibition, % at 3 µM; HEK293 GalR3-CNG cAMP membrane potential fluorescence; galR3 body fused to GalR1 C-terminus; AID 651719; O60755;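 active = inhibition above the screen-wide average plus 3 SD, cut at about 13% in these data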;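 also: forskolin and galanin both at EC90 stimulate the cells; cAMP rise reported by CNG channel membrane potential dye signal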
# Target sequence (O60755 1-299 limits assumed): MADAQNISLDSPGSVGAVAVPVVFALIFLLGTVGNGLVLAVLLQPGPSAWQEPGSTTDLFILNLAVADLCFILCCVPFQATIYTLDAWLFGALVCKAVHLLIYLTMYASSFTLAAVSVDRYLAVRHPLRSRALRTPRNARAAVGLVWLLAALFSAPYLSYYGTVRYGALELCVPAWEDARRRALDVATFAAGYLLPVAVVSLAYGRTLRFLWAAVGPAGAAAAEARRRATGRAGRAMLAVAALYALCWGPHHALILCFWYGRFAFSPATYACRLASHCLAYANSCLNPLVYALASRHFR
# NR5A2 inv ag: suppresses constitutive activity of human LRH-1; AID 602396; O00482; 360,000 compounds, 0.13% hits; HEK293T StAR-luciferase reporter, LRH-1 transfected, 24 h; inhibition, % at 3.6 µM;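 active = inhibition above the mean inhibition of all tested compounds plus 3 SD, cut at about 73% in these data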
# COUP-TFII inh: inhibitors of human COUP-TFII (NR2F2) | 370,000 compounds, 0.7% hits | inhibition, % at 8.6 µM | HEK293T NGFI-A luciferase reporter, luminescence | AID 686940 | P24468;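 active = inhibition above a per-plate cutoff, mean inhibition of test wells between control levels plus 3 SD, cut at about 38% in these data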;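 also: cells cotransfected with COUP-TFII expression vector driving the NGFI-A reporter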
# NCOA2 inhibitor: human SRC2 (NCOA2) inhibition; Q15596; HEK293 GAL4-SRC2 luciferase reporter, luminescence; inhibition, % at 9 µM; 370,000 compounds, 0.17% hits; AID 651957;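 active = inhibition above the mean inhibition of all tested compounds plus 3 SD, set per campaign, cut at about 52% in these data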
# NCOA3 inh: inhibits human SRC3 coactivator. HEK293 GAL4-SRC3 luciferase reporter, luminescence. inhibition, % at 3.6 µM. 360,000 compounds, 0.17% hits. AID 588352;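 active = inhibition above a per-campaign cutoff, the mean of all compounds plus 3 SD, cut at about 60% in these data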;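 also: higher means less SRC3-driven luciferase light from the GAL4 reporter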
# GalR3 antag conf: GalR3 (human) antagonism, confirmation | shares compounds with GalR3 antag | HEK293 GalR3 CNG cAMP biosensor, membrane potential fluorescence; galR3 fused to GalR1 carboxy tail; challenged with forskolin and galanin at EC90 | inhibition, % at 3 µM | 1,600 compounds, 59% hits | AID 652245;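 active = inhibition above the primary screen's cutoff, the mean inhibition of all screened compounds plus 3 SD, cut at about 13% in these data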
# CNG parental: parental cell agonism counter-screen for GalR3 antagonists; shares compounds with GalR3 antag; HEK293-CNG parental cells, cAMP membrane potential fluorescence; normalised: DMSO wells 0%, forskolin wells 100%; activation, % at 3 µM; 1,600 compounds, 10% hits; AID 652268; in the data active = activation above about 1.3%
# VP16 Luc counter: inhibits VP16 reporter, flagging COUP-TFII antagonist hits. shares compounds with COUP-TFII inh. HEK293 Gal4-VP16 luciferase reporter, luminescence. inhibition, % at 8.5 µM. 2,500 compounds, 25% hits. AID 687007; in the data active = inhibition above about 13%
# COUP-TFII conf: COUP-TFII (NR2F2) inhibition, confirmation assay; shares compounds with COUP-TFII inh; HEK293 NGFI-A luciferase reporter, luminescence; inhibition, % at 8.5 µM; 2,500 compounds, 45% hits; AID 687008;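 active = mean inhibition over three repeats above a set limit taken from the earlier primary screen, cut at about 38% in these data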
# Numbers stand for hits; n = inactive; x = no result shown.
SMILES,SRC1 inh,GalR3 antag,NR5A2 inv ag,COUP-TFII inh,NCOA2 inhibitor,NCOA3 inh,GalR3 antag conf,CNG parental,VP16 Luc counter,COUP-TFII conf
COc1ccc(CCNC(=O)COC(=O)/C=C/c2cccs2)cc1,n,x,n,n,n,n,n,n,x,x
COc1ccc(CC(=O)Nc2cccc(S(=O)(=O)N3CCCC3)c2)cc1OC,n,85,n,62,n,n,28,n,n,45
CCCCOc1ncnc2c1[nH]c1ccc(F)cc12,n,29.1,n,55.9,n,n,46.3,n,n,n
NCCCC[C@H](NC(=O)C1CCNCC1)c1nnc([C@@H](N)Cc2ccc(O)cc2)o1,n,x,n,n,n,n,n,n,x,x
CC(C)C(=O)NCCc1nc(-c2ccccc2)no1,n,x,n,n,n,n,n,n,x,x
Nc1ncnc2c(C3OC(CO)C(O)C3O)scc12 (stereo unspecified),66,61,96,67,n,84,47,n,22,n
CC(C)CCOc1cccc(OCC(=O)Nc2ccncc2)c1,n,92,n,62,n,n,110,n,n,55
COC(=O)C1(CCSC)NC(c2ccc(O)c(OC)c2)C2C(=O)N(c3ccc(C)cc3)C(=O)C21 (stereo unspecified),n,n,n,n,n,n,x,x,x,x
COc1ccc(CNC(=O)c2cccc3c(-c4cccnc4)coc23)cc1OC,n,89,n,82,n,n,106,n,n,75
COC(=O)C1=C[C@@H]([C@@H](C)[C@H](OC)c2ccccc2Br)[C@@H]2OCCC[C@H]12,x,x,x,n,n,x,x,x,x,x
CC1(C)CC(N2CCCCC2)=CC(=[N+]2CCCCC2)C1,n,47,n,67,n,n,13,n,n,51
C[n+]1ccn(CC(=O)c2cccs2)c1,n,n,n,n,n,n,x,x,x,x
O=C(Nc1ccn(Cc2ccccc2F)n1)c1ccc(COc2ccc(Br)cc2)cc1,n,97,n,73,n,n,106,n,n,47
O=C(Nc1ccc(S(=O)(=O)N2CCCCC2)cc1)c1ccc(CN2CCc3ccccc3C2)cc1,n,106,n,70,n,n,105,n,18,80
NC(=O)c1nnn(Cc2cc(Cl)c(C(=O)c3ccc(Cl)cc3)c(Cl)c2)c1N,x,97,n,55,n,x,120,n,n,54
CC(O)CC(=O)OC[C@]12CC[C@H]3[C@@](C)(CC[C@H]4C(C)(C)CCC[C@]34C)[C@@H]1CC(C1=CC(=O)OC1O)O2 (stereo partly specified),n,23,78,87,n,n,22,n,52,72
CN(CCO)C1CN(Cc2cn(Cc3ccccc3C(F)(F)F)nn2)S(=O)(=O)C1 (stereo unspecified),x,x,x,n,n,x,x,x,x,x
O=C(CN1CCN(C(=O)CNC(=O)c2ccc3c(c2)OCO3)CC1)Nc1ccccc1Cl,n,n,n,n,n,n,x,x,x,x
COC(=O)C1CN(Cc2cn(Cc3ccc(OC)cc3)nn2)CCS(=O)(=O)N1Cc1ccc(F)cc1 (stereo unspecified),x,x,x,n,n,x,x,x,x,x
C=C(C(=O)c1ccccc1)C(C)CC(=O)c1ccccc1 (stereo unspecified),n,n,n,n,n,n,x,x,x,x
CC(Nc1ncnc2sccc12)c1ccccc1 (stereo unspecified),n,94,n,60,n,n,105,n,n,61
C#CCNC(=O)C[C@H]1C[C@@]2(C(=O)OC)C(=C[C@H](C(C)(C)C)O[C@@H]2C)N(CCC2=CCCCC2)C1=O,x,n,x,n,n,x,x,x,x,x
FC(F)(F)c1cccc(N2CCN(C3=Nc4ccccc4Sc4ccccc43)CC2)c1,x,x,x,n,n,x,x,x,x,x
Cc1cc(OCC(=O)Nc2ccncc2)cc(C)c1Cl,n,16,n,57,n,n,37,n,n,n
CC(=O)c1cccc(NC(=O)CSc2ccc(-c3sc(C)nc3C)nn2)c1,n,n,n,n,n,n,x,x,x,x
SMILES,SRC1 inh,GalR3 antag,NR5A2 inv ag,COUP-TFII inh,NCOA2 inhibitor,NCOA3 inh,GalR3 antag conf,CNG parental,VP16 Luc counter,COUP-TFII conf
O=[N+]([O-])c1ccc(N=Nc2c(Cl)cc(O)cc2Cl)cc1,n,35,n,64,n,n,31,3.9,n,49
CCOC(=O)C1(C)CCCCCN1C(=O)c1csnn1 (stereo unspecified),n,n,n,n,n,n,x,x,x,x
Cc1ccc(-n2nc(C)c(/C=N/n3c(C)n[nH]c3=S)c2Cl)cc1,n,x,n,n,n,n,n,n,x,x
O=C(Nc1cccc(C(F)(F)F)c1)c1cccc2c(-c3cccnc3)coc12,n,x,n,x,x,n,x,x,x,x
O=C(OC12CCCN(C1)/C(=C/c1ccc(Cl)cc1)C2)C1CCCC1 (stereo unspecified),x,x,x,n,n,x,x,x,x,x
Cc1cc(C(=O)COC(=O)c2ccncc2)c(C)n1Cc1ccco1,n,n,n,n,n,n,x,x,x,x
CC(=O)c1cccc(NS(=O)(=O)c2ccc(C(=O)Nc3ccccc3)cc2)c1,n,56,n,49,n,n,71,n,n,48
CCCCCCn1c2c(c(=N)c3c1CCC3)CCC2,67,35,92,78,n,75,21,n,n,70
COc1ccc(CNC(=O)c2sc(=O)n(Cc3ccc(-c4ccccc4)cc3)c2C)cc1OC,n,26.3,n,44.5,n,n,16.0,n,n,40.7
CC(=O)c1c(C)[nH]c(C(=O)OCCCCN2C(=O)c3ccccc3C2=O)c1C,n,20,n,53,n,n,60,n,n,61
C=CCN(CC#CC1=CCCCC1)Cc1ccc(OC)cc1OC,x,x,x,n,n,x,x,x,x,x
Cc1ccnc(Nc2nc(-c3sc(C)nc3C)cs2)c1,n,32,n,70,n,n,36,n,n,44
Nc1nnc(-c2cc3ccccc3oc2=O)s1,n,n,n,n,n,n,x,x,x,x
CSc1ccc(CN2CCN(C(=O)c3ccc([N+](=O)[O-])cc3)CC2)cc1,n,102,n,71,n,n,106,n,n,44
COc1ccc(CC2(CO)CCN(CC3=Cc4cc(Cl)ccc4OC3)CC2)cc1,n,70,n,64,n,n,76,2.2,n,45
N=c1c2c(-c3ccccc3)c(-c3ccccc3)n(Cc3ccco3)c2ncn1CCCN1CCOCC1,n,n,n,n,n,n,x,x,x,x

# Screens (PubChem)
